The supplement of paper PMC13380429

Assays:
[1] = tested on: Vero E6 infected with SARS-CoV-2; test: morphology score (similarity to uninfected cells); higher = more like uninfected cells; conditions: 24 h
[2] = tested on: Vero E6 infected with SARS-CoV-2; test: SARS-CoV-2 infection rate relative to infected DMSO; higher = more infection, active = 60 or less; conditions: 24 h

For `O=C(NCCO)c1cc(C(=O)NCCO)cc(C(=O)NCCO)c1` (10 µM), the morphology score [1] was 0.0411 and the SARS-CoV-2 infection rate [2] was 102% (inactive).
In the case of `CCN(CC)CCNc1ccc(CO)c2sc3ccccc3c(=O)c12` [hycanthone] (0.833333 µM), the morphology score [1] is reported as 0.244 and the SARS-CoV-2 infection rate [2] is reported as 82% (inactive).
For `CN1CCN(c2ccc3nc(-c4c(N)c5c(F)cccc5[nH]c4=O)[nH]c3c2)CC1` [dovitinib] (10 µM), the morphology score [1] was -0.00197 and the SARS-CoV-2 infection rate [2] was 102% (inactive).
In the case of `COc1cccc(C(=O)CCN[C@@H](C)[C@H](O)c2ccccc2)c1` [oxyfedrine] (10 µM), the morphology score [1] is reported as 0.217 and the SARS-CoV-2 infection rate [2] is reported as 102% (inactive).
In the case of `COc1ccc(CCNCC(O)COc2cccc(C)c2)cc1OC` (configuration not stated) [bevantolol] (10 µM), the morphology score [1] is reported as -0.027 and the SARS-CoV-2 infection rate [2] is reported as 110% (inactive).
`O=C(CO)[C@@H](O)[C@@H](O)[C@H](O)CO` [tagatose] (10 µM) was tested, and the morphology score [1] was -0.0178 and the SARS-CoV-2 infection rate [2] was 108% (inactive).
`Cc1nc2ccc(Oc3ccc(F)cc3)cc2c(=O)n1C[C@H]1CCCN(C(C)C)C1` (10 µM) was tested, and the morphology score [1] was 0.295 and the SARS-CoV-2 infection rate [2] was 76% (inactive).
In the case of `c1ccc(-c2nc(CN3CCN(c4ncccn4)CC3)c[nH]2)cc1` (10 µM), the morphology score [1] is reported as -0.0694 and the SARS-CoV-2 infection rate [2] is reported as 107% (inactive).
With `CS(=O)(=O)c1ccc([C@@H](O)[C@@H](CO)NC(=O)C(Cl)Cl)cc1` [thiamphenicol] (10 µM) the morphology score [1] was -0.172 and the SARS-CoV-2 infection rate [2] was 118% (inactive).
For `CC(C)CCN1c2nc(Nc3cc(F)c(O)c(F)c3)ncc2N(C)C(=O)[C@@H]1C` (0.833333 µM), the morphology score [1] was 0.164 and the SARS-CoV-2 infection rate [2] was 106% (inactive).
In the case of `NS(=O)(=O)c1ccc2c(c1)C1C=CCC1C(c1ccc(Br)cc1)N2` (configuration not stated) (10 µM), the morphology score [1] is reported as -0.0557 and the SARS-CoV-2 infection rate [2] is reported as 95% (inactive).
